# Screens deposited in PubChem by Center for Chemical Genomics, University of Michigan.
# In the library only some 0.93% were active in any assay of this set; here they are far more common.
# HIV TAR-Tat – TAR RNA-Tat peptide displacers, HIV-1, primary screen, biochemical, FRET, FAM/TAMRA-labeled Tat; HIV-1 TAR RNA, Tat peptide displacement FRET; hits give high values; z-score (no concentration beside the values); actives 0.6% (n = 100,000); AID 1259389, 2018; active means z-score of 3 or more in at least 2 runs
# CDC25B-CDK2 inh – primary biochemical HTRF screen for blockers of M-phase inducer phosphatase 2 binding to CDK2/cyclin A; P30305+P24941; HTRF CDC25B-CDK2/CyclinA binding, anti-His/anti-Flag; hits give high values; z-score (no concentration beside the values); actives 0.72% (n = 94,000); AID 1259370, 2018; in the data active means z-score above about 3.2
# The depositor's hits bear a star; / = no result given; ! = a repeat was not active.
SMILES,HIV TAR-Tat,CDC25B-CDK2 inh
O=C(c1ccc(F)cc1)N1CCN(c2nc3cc(Br)ccc3n3cccc23)CC1,-1.1,-2.7
O=c1[nH]c2ccc(NCc3ccc(-c4ccc(F)cc4)o3)cc2[nH]1,-1.9,5.3*
Cc1oc2c(cc(O)c3ccccc32)c1C(=O)O,-5.5,8.6*
COCCCN1C(=O)C(=O)/C(=C(/O)c2ccccc2)C1c1ccccc1OC (stereo unspecified),-1.2,2
CC(=O)c1ccc(NC(=O)CSc2nnc(-c3ccc4ccccc4c3)n2C)cc1,/,6.9*
CCOC(=O)C1CCCN(C(=O)c2sc3nc(C)nc(N4CCC(C)CC4)c3c2C)C1 (stereo unspecified),/,-0.42
N#CC1=C2SCN(CCc3ccccc3)CN2C(=O)CC1c1cccs1 (stereo unspecified),-0.38,3.7*
N#Cc1nc(/C=C/c2ccc(F)cc2)oc1N1CCN(C(=O)c2cccs2)CC1,-1.8,-0.89
O=C(CN1C(=O)CCS(=O)(=O)c2ccccc21)NCC1CCCO1 (stereo unspecified),0.65,3.1
Cc1ccccc1-c1nc(SCC(=O)NC(C)C)n2[nH]c(=O)cc2n1,0.65,/
CCOC(=O)C1CCN(c2cc(NCc3ccco3)c3c4c(onc24)-c2ccccc2C3=O)CC1,-4,15*
O=C(O)CSc1cccc2cccc(C(=O)O)c12,1.1,0.74
COc1ccc(OC)c(NC(=O)N2CCN(c3cc(N4CCN(C)CC4)nc(C)n3)CC2)c1,1.3,-2.6
O=C(CSc1nnc(-c2ccco2)c(-c2ccco2)n1)Nc1cnc2ccccc2c1,26*,0.46
Cc1c(C(=O)O)sc2ncnc(N3CCC(c4ccccc4)C3)c12 (stereo unspecified),0.4,/
O=c1cc(-c2ccccc2)oc2cc(O)c(O)cc12,29*,/
O=C(CC1Oc2ccc(Cl)cc2NC1=O)NCc1ccco1 (stereo unspecified),/,-0.49
Cc1ccccc1NC(=O)Nc1sc2nc3n(c(=O)c2c1C)CCC(C)CC3 (stereo unspecified),0.07,12*
O=c1c(O)c(-c2ccccc2O)oc2cc(O)cc(O)c12,2.5,/
C=C(C)/C=C1/C=CC(=O)C(C)=C1,4.5*,/
COC(=O)c1sc2ccc(N)cc2c1OCC(C)C,-2.2,3
CC(=O)Oc1ccc(C2Nc3ccc(C)cc3C3C=CCC32)c(OC(C)=O)c1 (stereo unspecified),-5.2,0.59
COc1ccc(NC2=NS(=O)(=O)c3ccccc32)cc1,/,-1.1
O=C1c2c(O)ccc(O)c2C(=O)c2c(NCCNCCO)ccc(NCCNCCO)c21,17*,-0.47
CCn1cc(C(=O)O)c(=O)c2cc(S(=O)(=O)N3CC(C)CC(C)C3)ccc21 (stereo unspecified),/,-3.1
SMILES,HIV TAR-Tat,CDC25B-CDK2 inh
O=C(CSc1ccc2nnc(-c3cccc(F)c3)n2n1)N1CCOCC1,/,-2
COc1ccc(C(=O)CSc2nnc(-c3ccco3)c(-c3ccco3)n2)cc1,20*,-1.2
CCCCc1nn2c(=O)cc(COC(=O)COc3ccc(F)cc3)nc2s1,-0.35,/
COc1ccc(S(=O)(=O)c2c(C(=O)c3ccc(C)cc3)cnc3cc4c(cc23)OCO4)cc1,-0.24,0.07
CCOCCCNC(=O)N1c2ccccc2NC2=C(C(=O)CCC2)C1c1ccco1 (stereo unspecified),0.02,/
O=c1c(O)cc([C@H]2Oc3cc(O)cc(O)c3C[C@H]2O)cc2c([C@H]3Oc4cc(O)cc(O)c4C[C@H]3O)cc(O)c(O)c12,18*,/
O=C(O)c1ccc2nc(-c3cccc(-c4nc5ccc(C(=O)O)cc5[nH]4)c3)[nH]c2c1,/,7.3*
CN1CCc2c(sc(-n3cccc3)c2CNC(=O)Nc2ccccc2F)C1,-0.73,/
COc1ccc(N2CSC3=C(C#N)C(c4ccc(SC)cc4)CC(=O)N3C2)cc1 (stereo unspecified),-0.8,2.8
O=c1c2nccnc2nc(SCc2ccccc2F)n1CCc1ccccc1,0.59,-1.5
CC(C)OC(=O)Cn1c2ccc(Cl)cc2c2nc3ccccc3nc21,2.6,-1.4
COc1ccc(C2CC(=O)N3CN(CCC(C)C)CSC3=C2C#N)cc1 (stereo unspecified),1.5,-1.2
O=S(=O)(c1ccc2[nH]ccc2c1)N1CCCC1,0.92,0.13
CCOC(=O)c1nc(N)c(=O)n(-c2ccc(C)cc2)n1,/,-7.1
Cn1c(=O)sc2cc(NC(=O)Cn3c(=O)oc4ccccc43)ccc21,1.7,7.5*
Cc1cc(C)n(CCCO)c(=O)c1C#N,0.5,1
CCCCN(C)c1ncnc2onc(C)c12,-0.15,/
Cc1cc(S(=O)(=O)NC(c2ccc(Cl)cc2)c2nnc(-c3ccccc3)o2)ccc1F (stereo unspecified),0.35,/
c1ccc2c(C3Nc4cccc5cccc(c45)N3)cccc2c1,8.2*,-1.2
O=C(c1ccco1)N1CCN(S(=O)(=O)c2ccc(F)cc2)CC1,17*,/
COc1ccc(N2CSC3=C(C#N)C(c4ccc(O)c(OC)c4)CC(=O)N3C2)cc1 (stereo unspecified),-1.6,4*
CCc1ccc(-n2c(C)nnc2SCc2nc(-c3ccc(C)cc3)no2)cc1,2.2,1.9
COc1ccc(S(=O)(=O)c2cnc3cc(OC)c(OC)cc3c2N2CCCCC2)cc1,1.6,-2
O=c1cc(CSc2nnc(-c3ccc(Cl)cc3)o2)nc2sc(C3CC3)nn12,14*,-2.2
Cc1ccsc1CCN1CSC2=C(C#N)C(c3ccc(Cl)cc3)CC(=O)N2C1 (stereo unspecified),2,3.2*
SMILES,HIV TAR-Tat,CDC25B-CDK2 inh
O=C(O)c1cc(N2C(=O)c3c(Cl)c(Cl)c(Cl)c(Cl)c3C2=O)ccc1Cl,/,8.6*
Cc1ccc(-c2nc(SCc3cc(=O)c4cccc(Cl)c4[nH]3)n[nH]2)cc1,0.33,/
O=C1NCCOc2ccc(S(=O)(=O)Nc3ccc(F)c(Cl)c3)cc21,1.2,/
CC(C)Cn1cc(NC(=O)NC2CCCC2)c2ccccc2c1=O,0.85,/
CC(=O)NCCNC(=O)c1ccc(NC2=NC3CS(=O)(=O)CC3S2)cc1 (stereo unspecified),11*,/
COc1ccc(C2CC(=O)N3CN(C4CCCC4)CSC3=C2C#N)cc1OC (stereo unspecified),-2.1,5.9*
O=c1[nH]cc(Cl)cc1Cl,/,6.4*
CC(C)Nc1cc(N2CCCC2)c2noc3c2c1C(=O)c1ccccc1-3,-5,-1.7
Cc1ccc(C(C)C)c(OC(C)C(=O)N(Cc2ccco2)C2CCS(=O)(=O)C2)c1 (stereo unspecified),0.22,-1.8
COc1cc(O)c2c(c1)C(=O)c1cc(C)cc(O)c1C2=O,1.8,/
Cn1c(=O)c2c(-c3ccccc3Br)n(-c3ccccc3N)cc2n(C)c1=O,2.5,0.87
Cc1ccc(-c2onc(C)c2C)cc1S(=O)(=O)NCc1ccc2c(c1)OCO2,2.2,/
CCOc1c(NCc2ccco2)c(=O)c1=O,0.81,/
COC(=O)c1[nH]c2sc3c(c2c1NC(C)=O)CCCC3,-0.25,4.7
O=C1C=CC2=C3c4cc(O)c(O)cc4CC3(O)COC2=C1O (stereo unspecified),20*,/
